Drawing on ChEMBL document CHEMBL2218924, “A broad activity screen in support of a chemogenomic map for kinase signalling research and drug discovery” (Biochem J, 2013), this text covers residual activity for 3 compounds.

The structures appear in SMILES notation.

Test [1] concerns the target T1, Serine/threonine-protein kinase 17A (Homo sapiens) (UniProt Q9UEE5).
T1 sequence (whole entry): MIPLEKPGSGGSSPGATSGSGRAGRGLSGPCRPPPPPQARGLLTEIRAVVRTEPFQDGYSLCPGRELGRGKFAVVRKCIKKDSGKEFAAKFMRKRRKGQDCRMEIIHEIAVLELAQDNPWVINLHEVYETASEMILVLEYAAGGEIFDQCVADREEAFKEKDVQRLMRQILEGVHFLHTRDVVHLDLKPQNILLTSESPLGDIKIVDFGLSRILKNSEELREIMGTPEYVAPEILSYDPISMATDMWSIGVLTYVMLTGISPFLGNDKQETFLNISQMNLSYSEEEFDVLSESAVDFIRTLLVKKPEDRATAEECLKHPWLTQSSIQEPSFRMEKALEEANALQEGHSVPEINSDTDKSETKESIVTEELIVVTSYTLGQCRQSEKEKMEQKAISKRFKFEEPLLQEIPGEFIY
To be noted: at 10 µM.

Test [2] has as its target T2, Dual specificity tyrosine-phosphorylation-regulated kinase 2 (Homo sapiens) (UniProt Q92630).
T2 sequence (whole entry): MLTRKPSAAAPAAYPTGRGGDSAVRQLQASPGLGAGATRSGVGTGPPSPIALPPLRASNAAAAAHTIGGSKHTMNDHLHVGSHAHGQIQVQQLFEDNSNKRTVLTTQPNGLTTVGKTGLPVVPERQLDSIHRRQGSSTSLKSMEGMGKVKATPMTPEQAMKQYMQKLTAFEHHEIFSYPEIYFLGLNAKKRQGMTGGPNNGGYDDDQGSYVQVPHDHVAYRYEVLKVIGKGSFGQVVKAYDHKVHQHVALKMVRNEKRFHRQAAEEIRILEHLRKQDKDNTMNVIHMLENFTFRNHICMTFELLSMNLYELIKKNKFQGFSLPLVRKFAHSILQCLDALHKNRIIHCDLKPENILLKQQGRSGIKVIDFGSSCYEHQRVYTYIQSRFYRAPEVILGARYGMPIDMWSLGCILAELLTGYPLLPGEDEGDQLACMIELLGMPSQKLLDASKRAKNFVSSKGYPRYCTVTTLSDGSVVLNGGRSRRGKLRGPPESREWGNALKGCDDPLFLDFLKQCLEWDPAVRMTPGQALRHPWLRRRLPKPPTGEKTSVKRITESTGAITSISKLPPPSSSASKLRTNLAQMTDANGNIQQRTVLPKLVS
Particulars: at 1 µM.

For test [3], the target named is T2, Dual specificity tyrosine-phosphorylation-regulated kinase 2 (Homo sapiens). Particulars: at 10 µM.
The target in test [4] is T3, Ephrin type-A receptor 1 (Homo sapiens) (UniProt P21709).
T3 sequence (whole entry): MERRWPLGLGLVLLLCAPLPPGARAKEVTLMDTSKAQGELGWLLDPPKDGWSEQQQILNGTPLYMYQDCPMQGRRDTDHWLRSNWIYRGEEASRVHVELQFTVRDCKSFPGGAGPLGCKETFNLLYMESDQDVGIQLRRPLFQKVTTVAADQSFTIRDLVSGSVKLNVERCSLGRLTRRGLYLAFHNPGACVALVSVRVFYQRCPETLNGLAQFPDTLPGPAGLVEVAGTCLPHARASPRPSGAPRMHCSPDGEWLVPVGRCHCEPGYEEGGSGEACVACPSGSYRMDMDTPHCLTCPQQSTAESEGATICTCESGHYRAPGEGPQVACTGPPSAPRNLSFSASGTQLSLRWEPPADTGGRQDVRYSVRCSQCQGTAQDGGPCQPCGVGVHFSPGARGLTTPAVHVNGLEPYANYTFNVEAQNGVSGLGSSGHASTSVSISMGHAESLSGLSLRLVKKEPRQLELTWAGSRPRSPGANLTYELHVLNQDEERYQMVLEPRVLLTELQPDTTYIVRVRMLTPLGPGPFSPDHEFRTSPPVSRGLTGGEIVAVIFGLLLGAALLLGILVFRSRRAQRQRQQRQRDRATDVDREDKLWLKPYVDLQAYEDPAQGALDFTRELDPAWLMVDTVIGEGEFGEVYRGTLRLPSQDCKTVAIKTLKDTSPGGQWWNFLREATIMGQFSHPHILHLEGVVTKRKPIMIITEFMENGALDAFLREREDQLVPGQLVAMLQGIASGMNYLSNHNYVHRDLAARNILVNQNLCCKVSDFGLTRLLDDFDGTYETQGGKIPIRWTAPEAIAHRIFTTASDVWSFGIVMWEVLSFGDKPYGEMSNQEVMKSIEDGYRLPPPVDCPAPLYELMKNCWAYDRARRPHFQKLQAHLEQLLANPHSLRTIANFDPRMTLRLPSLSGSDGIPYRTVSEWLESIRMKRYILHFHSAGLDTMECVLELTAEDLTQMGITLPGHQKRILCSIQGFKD
To be noted: at 1 µM.

For test [5], the target named is Ephrin type-A receptor 2 (Homo sapiens) (UniProt P29317). To be noted: at 10 µM.
Test [6] addresses T4, Ephrin type-A receptor 3 (Homo sapiens) (UniProt P29320).
T4 sequence (whole entry): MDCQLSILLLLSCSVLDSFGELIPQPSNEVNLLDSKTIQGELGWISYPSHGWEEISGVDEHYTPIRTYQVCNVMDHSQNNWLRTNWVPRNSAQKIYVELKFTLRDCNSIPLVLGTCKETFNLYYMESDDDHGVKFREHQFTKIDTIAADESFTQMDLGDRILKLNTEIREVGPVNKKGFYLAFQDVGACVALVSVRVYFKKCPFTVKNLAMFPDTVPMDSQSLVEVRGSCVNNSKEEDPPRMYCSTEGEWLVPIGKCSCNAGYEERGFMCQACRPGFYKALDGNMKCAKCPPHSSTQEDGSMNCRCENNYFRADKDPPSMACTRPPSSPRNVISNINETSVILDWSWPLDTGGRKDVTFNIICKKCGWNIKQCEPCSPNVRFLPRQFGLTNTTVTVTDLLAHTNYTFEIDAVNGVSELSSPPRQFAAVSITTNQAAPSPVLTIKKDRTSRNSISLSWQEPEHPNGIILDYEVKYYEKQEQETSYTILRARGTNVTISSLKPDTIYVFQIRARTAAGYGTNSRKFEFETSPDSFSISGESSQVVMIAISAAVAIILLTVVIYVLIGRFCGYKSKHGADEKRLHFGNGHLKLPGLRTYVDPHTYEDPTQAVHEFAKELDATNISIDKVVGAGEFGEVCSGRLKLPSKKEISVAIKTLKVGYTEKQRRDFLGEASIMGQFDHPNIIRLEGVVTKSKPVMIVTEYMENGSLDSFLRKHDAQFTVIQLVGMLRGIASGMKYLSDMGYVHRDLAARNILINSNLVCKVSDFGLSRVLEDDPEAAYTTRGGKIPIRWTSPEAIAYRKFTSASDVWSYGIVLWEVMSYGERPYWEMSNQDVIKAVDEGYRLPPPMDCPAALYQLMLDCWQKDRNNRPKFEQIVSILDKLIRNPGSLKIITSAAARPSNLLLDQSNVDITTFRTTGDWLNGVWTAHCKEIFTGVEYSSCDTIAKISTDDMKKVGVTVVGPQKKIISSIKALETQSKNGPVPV
To be noted: at 10 µM.

Test [7] deals with Ephrin type-A receptor 4 (Homo sapiens) (UniProt P54764). To be noted: at 1 µM.
The target is the same in test [8]. To be noted: at 10 µM.
Test [9] addresses Ephrin type-A receptor 5 (Homo sapiens) (UniProt P54756). Particulars: at 1 µM.
The target is the same in test [10]. To be noted: at 10 µM.
The target in test [11] is Ephrin type-A receptor 7 (Homo sapiens) (UniProt Q15375). To be noted: at 1 µM.
Test [12] deals with T5, Ephrin type-A receptor 8 (Homo sapiens) (UniProt P29322).
T5 sequence (whole entry): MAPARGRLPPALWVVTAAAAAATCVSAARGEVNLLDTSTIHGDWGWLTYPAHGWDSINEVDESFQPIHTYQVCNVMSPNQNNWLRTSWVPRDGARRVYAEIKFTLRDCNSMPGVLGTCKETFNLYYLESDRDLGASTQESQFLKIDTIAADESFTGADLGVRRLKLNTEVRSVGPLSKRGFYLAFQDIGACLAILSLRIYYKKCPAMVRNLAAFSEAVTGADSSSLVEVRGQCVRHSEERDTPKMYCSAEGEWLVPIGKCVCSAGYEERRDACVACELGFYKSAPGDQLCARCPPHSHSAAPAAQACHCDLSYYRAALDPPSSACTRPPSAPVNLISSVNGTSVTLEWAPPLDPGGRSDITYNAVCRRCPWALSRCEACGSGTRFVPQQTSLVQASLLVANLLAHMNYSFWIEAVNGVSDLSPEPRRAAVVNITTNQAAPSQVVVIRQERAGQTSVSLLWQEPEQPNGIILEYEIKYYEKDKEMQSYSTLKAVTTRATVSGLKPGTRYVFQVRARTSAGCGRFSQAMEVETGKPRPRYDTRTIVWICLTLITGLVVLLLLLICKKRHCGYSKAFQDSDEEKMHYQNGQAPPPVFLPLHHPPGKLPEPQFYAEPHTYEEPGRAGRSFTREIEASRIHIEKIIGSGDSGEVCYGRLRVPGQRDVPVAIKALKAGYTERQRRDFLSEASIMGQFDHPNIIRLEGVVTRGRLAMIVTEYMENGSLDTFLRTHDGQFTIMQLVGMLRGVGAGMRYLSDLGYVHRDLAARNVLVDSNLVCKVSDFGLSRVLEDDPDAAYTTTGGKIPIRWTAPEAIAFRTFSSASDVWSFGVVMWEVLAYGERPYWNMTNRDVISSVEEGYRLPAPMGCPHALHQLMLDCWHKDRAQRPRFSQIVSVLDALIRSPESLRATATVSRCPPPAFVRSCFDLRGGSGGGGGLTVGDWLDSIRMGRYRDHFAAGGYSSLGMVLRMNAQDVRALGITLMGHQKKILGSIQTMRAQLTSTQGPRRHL
To be noted: at 10 µM.

Test [13] concerns the target T3, Ephrin type-A receptor 1 (Homo sapiens). Particulars: at 10 µM.
For test [14], the target named is Ephrin type-A receptor 7 (Homo sapiens) (UniProt Q15375). To be noted: at 10 µM.
Test [15] has as its target T5, Ephrin type-A receptor 8 (Homo sapiens). Particulars: at 1 µM.
Test [16] concerns the target T6, Ephrin type-B receptor 1 (Homo sapiens) (UniProt P54762).
T6 sequence (whole entry): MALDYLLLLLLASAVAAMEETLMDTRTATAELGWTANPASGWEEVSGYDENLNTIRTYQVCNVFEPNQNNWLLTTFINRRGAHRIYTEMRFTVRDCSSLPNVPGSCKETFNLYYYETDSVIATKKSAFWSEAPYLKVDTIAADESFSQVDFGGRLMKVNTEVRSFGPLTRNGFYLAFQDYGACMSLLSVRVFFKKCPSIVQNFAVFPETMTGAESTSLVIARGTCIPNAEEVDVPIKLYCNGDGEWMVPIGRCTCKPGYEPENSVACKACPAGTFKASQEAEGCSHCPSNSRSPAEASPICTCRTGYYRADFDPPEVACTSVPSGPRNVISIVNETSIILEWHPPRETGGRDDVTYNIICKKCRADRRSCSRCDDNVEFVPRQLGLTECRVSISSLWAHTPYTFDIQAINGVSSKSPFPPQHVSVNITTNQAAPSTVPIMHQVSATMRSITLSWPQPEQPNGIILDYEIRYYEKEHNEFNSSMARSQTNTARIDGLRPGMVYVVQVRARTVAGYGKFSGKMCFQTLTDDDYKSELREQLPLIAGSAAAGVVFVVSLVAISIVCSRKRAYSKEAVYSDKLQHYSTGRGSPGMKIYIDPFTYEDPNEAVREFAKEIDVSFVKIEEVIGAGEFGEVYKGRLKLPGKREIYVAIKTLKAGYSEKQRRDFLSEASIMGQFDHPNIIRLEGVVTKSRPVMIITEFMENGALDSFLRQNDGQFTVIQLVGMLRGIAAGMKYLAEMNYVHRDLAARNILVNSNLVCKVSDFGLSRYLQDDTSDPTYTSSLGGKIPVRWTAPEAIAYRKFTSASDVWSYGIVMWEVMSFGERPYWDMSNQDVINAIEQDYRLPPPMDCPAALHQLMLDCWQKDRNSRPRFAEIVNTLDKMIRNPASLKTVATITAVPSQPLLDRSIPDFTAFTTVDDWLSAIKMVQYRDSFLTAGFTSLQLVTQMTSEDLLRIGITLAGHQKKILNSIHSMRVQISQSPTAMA
Particulars: at 1 µM.

In test [17] the target is Ephrin type-A receptor 2 (Homo sapiens) (UniProt P29317). To be noted: at 1 µM.
In test [18] the target is T4, Ephrin type-A receptor 3 (Homo sapiens). Particulars: at 1 µM.

Ephrin type-A receptor 7 (Homo sapiens), sequence (Q15375 28-998 limits assumed): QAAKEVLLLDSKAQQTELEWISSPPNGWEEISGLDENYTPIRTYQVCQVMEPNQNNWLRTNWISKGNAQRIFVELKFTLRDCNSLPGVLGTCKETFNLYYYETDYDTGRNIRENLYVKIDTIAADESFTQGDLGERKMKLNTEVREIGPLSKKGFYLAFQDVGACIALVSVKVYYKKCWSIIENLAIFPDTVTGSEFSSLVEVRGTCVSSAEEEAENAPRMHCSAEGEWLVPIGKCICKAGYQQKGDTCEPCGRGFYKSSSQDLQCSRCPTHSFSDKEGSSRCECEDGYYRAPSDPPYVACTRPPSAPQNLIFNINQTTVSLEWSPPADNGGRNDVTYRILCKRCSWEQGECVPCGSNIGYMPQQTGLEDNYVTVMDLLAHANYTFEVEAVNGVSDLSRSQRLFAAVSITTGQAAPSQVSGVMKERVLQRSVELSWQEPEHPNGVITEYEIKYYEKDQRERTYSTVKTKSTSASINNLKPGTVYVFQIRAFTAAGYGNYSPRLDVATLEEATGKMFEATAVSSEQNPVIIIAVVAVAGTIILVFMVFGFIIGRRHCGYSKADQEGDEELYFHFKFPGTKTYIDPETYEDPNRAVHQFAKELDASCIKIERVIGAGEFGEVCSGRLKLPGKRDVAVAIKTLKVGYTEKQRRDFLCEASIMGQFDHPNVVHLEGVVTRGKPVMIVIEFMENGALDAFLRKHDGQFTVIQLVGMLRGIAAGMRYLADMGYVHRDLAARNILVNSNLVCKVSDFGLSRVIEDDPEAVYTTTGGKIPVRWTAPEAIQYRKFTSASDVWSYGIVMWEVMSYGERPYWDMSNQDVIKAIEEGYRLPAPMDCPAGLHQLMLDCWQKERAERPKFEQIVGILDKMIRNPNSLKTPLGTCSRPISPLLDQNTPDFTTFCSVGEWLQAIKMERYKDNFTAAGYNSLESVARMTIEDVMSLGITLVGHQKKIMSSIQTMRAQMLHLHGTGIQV
Ephrin type-A receptor 4 (Homo sapiens), sequence (P54764 whole entry): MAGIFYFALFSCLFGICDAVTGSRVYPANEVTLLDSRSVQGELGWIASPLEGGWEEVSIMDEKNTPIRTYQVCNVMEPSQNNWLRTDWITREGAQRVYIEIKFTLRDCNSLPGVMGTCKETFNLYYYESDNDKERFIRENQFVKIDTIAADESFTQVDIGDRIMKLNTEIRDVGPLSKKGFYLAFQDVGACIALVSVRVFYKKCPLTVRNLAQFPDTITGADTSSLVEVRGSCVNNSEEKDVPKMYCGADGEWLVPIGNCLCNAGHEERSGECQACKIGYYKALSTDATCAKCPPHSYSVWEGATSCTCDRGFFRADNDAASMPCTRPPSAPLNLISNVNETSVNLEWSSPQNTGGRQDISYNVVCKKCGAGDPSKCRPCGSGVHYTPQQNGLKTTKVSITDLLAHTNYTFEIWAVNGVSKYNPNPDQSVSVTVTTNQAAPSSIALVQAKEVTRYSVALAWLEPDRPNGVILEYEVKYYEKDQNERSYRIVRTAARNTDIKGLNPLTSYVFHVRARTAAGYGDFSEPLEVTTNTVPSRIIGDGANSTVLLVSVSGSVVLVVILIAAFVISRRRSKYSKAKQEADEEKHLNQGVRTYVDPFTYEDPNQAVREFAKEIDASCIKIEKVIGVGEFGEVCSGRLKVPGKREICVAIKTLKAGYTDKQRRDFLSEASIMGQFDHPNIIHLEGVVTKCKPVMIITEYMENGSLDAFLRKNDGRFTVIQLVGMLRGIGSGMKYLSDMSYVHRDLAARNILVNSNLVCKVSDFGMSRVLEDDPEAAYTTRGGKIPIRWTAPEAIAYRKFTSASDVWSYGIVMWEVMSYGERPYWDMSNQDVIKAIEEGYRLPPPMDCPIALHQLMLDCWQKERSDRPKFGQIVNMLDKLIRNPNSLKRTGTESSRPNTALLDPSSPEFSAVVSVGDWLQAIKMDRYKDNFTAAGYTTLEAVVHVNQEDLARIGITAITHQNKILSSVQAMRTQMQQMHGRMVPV
Ephrin type-A receptor 5 (Homo sapiens), sequence (P54756 whole entry): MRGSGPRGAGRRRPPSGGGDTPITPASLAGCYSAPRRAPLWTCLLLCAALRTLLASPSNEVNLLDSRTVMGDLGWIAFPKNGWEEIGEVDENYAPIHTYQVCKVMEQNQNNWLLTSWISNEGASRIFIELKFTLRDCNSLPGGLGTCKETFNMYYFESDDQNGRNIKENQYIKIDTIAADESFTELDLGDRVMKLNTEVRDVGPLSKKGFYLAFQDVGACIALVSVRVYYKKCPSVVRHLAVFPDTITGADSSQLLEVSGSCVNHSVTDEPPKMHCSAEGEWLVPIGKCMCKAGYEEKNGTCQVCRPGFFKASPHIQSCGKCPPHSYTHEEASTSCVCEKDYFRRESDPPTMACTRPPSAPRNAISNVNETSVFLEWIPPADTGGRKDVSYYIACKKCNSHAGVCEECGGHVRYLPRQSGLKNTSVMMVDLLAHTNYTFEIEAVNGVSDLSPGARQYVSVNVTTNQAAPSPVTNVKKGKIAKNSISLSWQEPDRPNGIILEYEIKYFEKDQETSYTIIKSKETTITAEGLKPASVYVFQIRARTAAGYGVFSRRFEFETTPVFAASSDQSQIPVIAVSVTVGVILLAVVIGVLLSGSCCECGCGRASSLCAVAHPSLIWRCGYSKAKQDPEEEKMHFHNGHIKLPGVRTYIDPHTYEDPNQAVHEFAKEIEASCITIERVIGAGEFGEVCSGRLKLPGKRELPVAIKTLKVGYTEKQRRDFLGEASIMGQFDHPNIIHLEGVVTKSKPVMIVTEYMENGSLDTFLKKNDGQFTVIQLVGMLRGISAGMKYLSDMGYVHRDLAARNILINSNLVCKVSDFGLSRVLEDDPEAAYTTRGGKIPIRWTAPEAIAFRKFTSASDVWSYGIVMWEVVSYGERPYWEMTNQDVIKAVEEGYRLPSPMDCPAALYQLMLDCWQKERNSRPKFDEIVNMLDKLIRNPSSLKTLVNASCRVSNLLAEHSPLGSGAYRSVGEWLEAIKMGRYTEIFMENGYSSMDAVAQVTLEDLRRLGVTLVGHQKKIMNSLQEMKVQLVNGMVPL
Ephrin type-A receptor 2 (Homo sapiens), sequence (P29317 whole entry): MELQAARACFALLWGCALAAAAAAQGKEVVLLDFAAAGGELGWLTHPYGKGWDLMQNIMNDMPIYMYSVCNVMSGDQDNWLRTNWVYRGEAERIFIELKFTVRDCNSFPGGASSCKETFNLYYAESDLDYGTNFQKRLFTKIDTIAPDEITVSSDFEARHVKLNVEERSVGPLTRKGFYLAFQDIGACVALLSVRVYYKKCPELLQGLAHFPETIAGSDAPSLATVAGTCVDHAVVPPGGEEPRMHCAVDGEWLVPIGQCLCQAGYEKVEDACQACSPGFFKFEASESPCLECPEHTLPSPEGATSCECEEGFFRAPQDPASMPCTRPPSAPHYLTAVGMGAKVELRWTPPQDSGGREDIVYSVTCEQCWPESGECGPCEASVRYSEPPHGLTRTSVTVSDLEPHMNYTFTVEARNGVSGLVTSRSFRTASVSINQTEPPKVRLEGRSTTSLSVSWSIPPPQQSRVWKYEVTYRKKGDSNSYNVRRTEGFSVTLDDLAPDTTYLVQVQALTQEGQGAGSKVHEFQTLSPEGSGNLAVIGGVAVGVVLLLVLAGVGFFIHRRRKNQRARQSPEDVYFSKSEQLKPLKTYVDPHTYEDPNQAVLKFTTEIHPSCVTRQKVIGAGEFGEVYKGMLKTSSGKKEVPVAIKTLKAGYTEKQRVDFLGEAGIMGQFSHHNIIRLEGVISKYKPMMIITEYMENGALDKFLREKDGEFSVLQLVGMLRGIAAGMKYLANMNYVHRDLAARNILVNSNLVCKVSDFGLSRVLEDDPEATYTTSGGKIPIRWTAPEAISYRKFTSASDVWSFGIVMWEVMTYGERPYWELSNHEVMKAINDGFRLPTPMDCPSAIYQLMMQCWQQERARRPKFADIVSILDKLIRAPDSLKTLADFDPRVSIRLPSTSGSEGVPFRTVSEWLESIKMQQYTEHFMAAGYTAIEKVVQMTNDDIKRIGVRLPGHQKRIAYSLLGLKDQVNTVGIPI

For orientation: residual activity means the signal under treatment as a percentage of the control signal. In the case of `Nc1ncnc2[nH]nc(Nc3ccc(F)cc3)c12`, the residual activity in [1] came out at 16%; in test [2] it was 79%; in test [3], 30%; in [4], 43%; in test [5] it was 50%; in test [6], 42%. Also, the residual activity in test [7] amounted to 111%; in test [8], 77%; in [9], 82%; in test [10], 34%; in test [11] it was 105%; in [12] it was 43%.
In the case of `CCN(CC)CCNC(=O)c1c(C)[nH]c(/C=C2\C(=O)Nc3ccc(Cl)cc32)c1C`, the residual activity came out at 2% in [1]; 78% in test [2]; 37% in test [3]; 82% in test [4]; 37% in test [13]; 73% in test [5]. Also, the residual activity in test [6] came to 47%; in test [11], 79%; in test [14] it was 24%; in test [15], 100%; in [12], 55%; in test [16], 64%.
In the case of `CC(C)(C)n1nc(Cc2cccc3ccccc23)c2c(N)ncnc21`, the residual activity in [1] is 103%; in test [2] it was 109%; in [3] it was 99%; in test [4] it was 7%; in test [13], -1%; in [17], 33%. For the same compound, the residual activity is 1% in test [5]; 63% in [18]; 8% in [6]; 47% in test [7]; 5% in test [8]; 21% in [9]. The residual activity is 5% in test [10]; 89% in [11]; 33% in [14]; 33% in [15]; 6% in [12]; 13% in [16].
